# From PubChem BioAssay (Tox21)
# Values joined by “and” are separate entries in the source; they are usually repeats but may differ in a detail not shown here. Equal values may be shown once. Results filed as inconclusive are left out. Where a call stands in place of a potency, no number is given. A structure can be active in one record and inactive in another. Active and inactive are the calls of the source. Calls come from the whole dose curve; as a rule, active = well fitted activation curve with a large enough effect in the repeat runs; inconclusive = weak or mixed curves; inactive = flat fitted curve, though single readings scatter.
# Experiment: A CellTox Green Cytotoxicity Assay to monitor cytotoxicity in HepG2 cells - 40 hour (AID 1224879); note: nearly all actives have a fitted effect of over 40% in size
# Conditions: CellTox Green fluorescence; series mostly up to 76.8 µM
# From the text: National Center for Advancing Translational Sciences [NCATS]
# NIH Chemical Genomics Center [NCGC]
# U.S. Environmental Protection Agency [EPA]
# National Institutes of Environmental Health Sciences [NIEHS]
# National Toxicology Program [NTP]
# Cell-based models are critical for drug discovery. Determining the natural cytotoxic effects resulting from test compounds is an essential research activity. A CellTox Green Cytotoxicity Assay to monitor cytotoxicity in real time of continues cell culture during 40 hours of the compound treatment was used to screen Tox21 10K library compounds in HepG2 cells. CellTox Green Cytotoxicity Assay is a nonlytic, homogeneous, biofluorescent method to measure cytotoxicity in cell culture after experimental manipulation. The assay system uses a proprietary asymmetric cyanine dye that is excluded from viable cells but preferentially stains the dead cell's DNA. […] Viable cells produce no appreciable increases in fluorescence. Therefore, the fluorescence signal produced by the binding interaction with dead cell DNA is proportional to cytotoxicity.
# The mixture of HepG2 cell suspension and reagents were dispensed at 600cells/6 ul/well in 1536-well tissue culture treated black solid bottom plates using a Multidrop dispenser. After the assay plates were incubated at a 37 C/5% CO2 incubator for 5 hours, 23 nL of compounds dissolved in DMSO, positive and negative controls was transferred to the assay plate by a pintool work station. The plates were incubated at 37 C for 40 hours. The fluorescence intensity were measured at 0h, 8h, 16h, 24h, 32h and 40h time points using ViewLux plate reader during compound treatment.
# Potency is the fitted concentration of half-maximal effect.
row,Compound,Potency
1,COc1c2ccoc2cc2oc(=O)ccc12,inactive
2,C=C1C[C@]23C[C@@]1(O)CC[C@H]2[C@@]12C=C[C@H](O)[C@@](C)(C(=O)O1)[C@H]2[C@@H]3C(=O)O,inactive
3,Nc1cccc(N)n1,inactive
4,CN1CCCC1=O,inactive
5,O=C1CCCCCCCCCCC1,inactive
6,N[C@@H](Cc1cc(I)c(Oc2ccc(O)c(I)c2)c(I)c1)C(=O)O,inactive
7,CCCCC(CC)COC(=O)c1ccc(C(=O)OCC(CC)CCCC)cc1 (stereo not given),inactive
8,CC/C(C)=N/O,inactive
9,Cc1ccccc1C=O,inactive
10,CS(=O)(=O)c1ccc(Cl)cc1,inactive
11,O=C(O)Cc1c[nH]c2ccccc12,inactive
12,OC1CCCCC1,inactive
13,CC1(C)[C@@H](O[C@H]2O[C@H](C(=O)O)[C@@H](O)[C@H](O)[C@H]2O[C@@H]2O[C@H](C(=O)O)[C@@H](O)[C@H](O)[C@H]2O)CC[C@]2(C)[C@H]3C(=O)C=C4[C@@H]5C[C@@](C)(C(=O)O)CC[C@]5(C)CC[C@@]4(C)[C@]3(C)CC[C@@H]12,inactive
14,C=CC(C)(C)C,inactive
15,CCOC(=O)CC(=O)OCC,inactive
16,NCCNCCNCCN,inactive
17,OCCOCCOCCOCCOCCO,inactive
18,Cc1ccccc1Cl,inactive
19,c1cnc2c(c1)ccc1cccnc12,44.1 µM (active) and inactive
20,CN=C(NC#N)NCCSCc1nc[nH]c1C,inactive

row,Compound,Potency
1,Brc1ccc(Oc2ccc(Br)cc2)cc1,inactive
2,Oc1ccc(Cc2ccccc2O)cc1,inactive
3,Cc1nnc(NS(=O)(=O)c2ccc(N)cc2)s1,inactive
4,Nc1nc(N)c2nc(-c3ccccc3)c(N)nc2n1,49.5 µM (active) and 49 µM (active)
5,O=C(O)C1=NN(c2ccc(S(=O)(=O)O)cc2)C(=O)C1,inactive
6,N#CCC(=O)O,inactive
7,O=C1O[C@H]([C@H](O)CO)C(O)=C1O,inactive
8,CO[Si](CCCNCCN)(OC)OC,inactive and 49 µM (active)
9,CCCCCCCCO,inactive
10,CCc1cccc(CC)c1N,inactive
11,CC/C=C(\C(=O)N[C@@H]1C(=O)N2C(C(=O)OCOC(=O)C(C)(C)C)=C(COC(N)=O)CS[C@H]12)c1csc(N)n1,inactive
12,NC(=O)NC(N)=O,inactive
13,CCCCCCCC(=O)O,inactive
14,CCCN(CCC)C(=O)SCC,inactive
15,COc1cc(NC(=O)CC(C)=O)c(OC)cc1Cl,inactive
16,OCc1ccc(Cl)cc1Cl,inactive
17,CCCCCNCCCCC,inactive
18,CC(=O)c1nccs1,inactive
19,OCC(O)CS (stereo not given),inactive
20,CC[N+](CC)(CC(=O)Nc1c(C)cccc1C)Cc1ccccc1,inactive
